Test results taken from ChEMBL document CHEMBL1961873, “Compounds: GSK PKIS; Assays: Nanosyn kinase panel” (2012).

How the values were obtained:
[1] = molecular target: Tyrosine-protein kinase Fer (Homo sapiens) (UniProt P16591); conditions: at 1 µM
[2] = molecular target: Tyrosine-protein kinase Fes/Fps (Homo sapiens) (UniProt P07332); conditions: at 0.1 µM
[3] = molecular target: Tyrosine-protein kinase Fes/Fps (Homo sapiens) (UniProt P07332); conditions: at 1 µM
[4] = molecular target: Fibroblast growth factor receptor 1 (Homo sapiens) (UniProt P11362); conditions: at 0.1 µM
Chain of Fibroblast growth factor receptor 1 (Homo sapiens) (P11362 22-822 limits assumed): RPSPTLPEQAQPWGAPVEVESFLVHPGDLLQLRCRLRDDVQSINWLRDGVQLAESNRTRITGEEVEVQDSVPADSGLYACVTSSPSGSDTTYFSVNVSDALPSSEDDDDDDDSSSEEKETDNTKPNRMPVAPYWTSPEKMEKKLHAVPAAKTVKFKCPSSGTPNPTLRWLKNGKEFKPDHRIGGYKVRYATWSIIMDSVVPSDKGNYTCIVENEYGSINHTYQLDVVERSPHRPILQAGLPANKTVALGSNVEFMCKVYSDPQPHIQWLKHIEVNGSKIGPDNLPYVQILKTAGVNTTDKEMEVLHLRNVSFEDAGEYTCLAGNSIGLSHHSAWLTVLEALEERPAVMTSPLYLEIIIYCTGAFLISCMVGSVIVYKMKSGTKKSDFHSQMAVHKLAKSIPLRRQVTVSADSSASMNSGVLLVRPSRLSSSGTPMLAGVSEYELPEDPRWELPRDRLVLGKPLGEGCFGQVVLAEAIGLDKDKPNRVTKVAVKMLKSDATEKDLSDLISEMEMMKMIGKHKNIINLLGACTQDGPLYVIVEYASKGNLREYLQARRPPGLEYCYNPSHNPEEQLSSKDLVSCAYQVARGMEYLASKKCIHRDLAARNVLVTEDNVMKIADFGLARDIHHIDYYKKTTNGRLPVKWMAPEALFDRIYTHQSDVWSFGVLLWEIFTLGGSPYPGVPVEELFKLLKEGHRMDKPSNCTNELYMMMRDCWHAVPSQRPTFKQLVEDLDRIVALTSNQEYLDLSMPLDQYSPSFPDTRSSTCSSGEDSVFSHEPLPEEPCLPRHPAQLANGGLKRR

[5] = molecular target: Fibroblast growth factor receptor 1 (Homo sapiens) (UniProt P11362); conditions: at 1 µM
[6] = molecular target: Fibroblast growth factor receptor 2 (Homo sapiens) (UniProt P21802); conditions: at 0.1 µM
Chain of Fibroblast growth factor receptor 2 (Homo sapiens) (P21802 22-821 limits assumed): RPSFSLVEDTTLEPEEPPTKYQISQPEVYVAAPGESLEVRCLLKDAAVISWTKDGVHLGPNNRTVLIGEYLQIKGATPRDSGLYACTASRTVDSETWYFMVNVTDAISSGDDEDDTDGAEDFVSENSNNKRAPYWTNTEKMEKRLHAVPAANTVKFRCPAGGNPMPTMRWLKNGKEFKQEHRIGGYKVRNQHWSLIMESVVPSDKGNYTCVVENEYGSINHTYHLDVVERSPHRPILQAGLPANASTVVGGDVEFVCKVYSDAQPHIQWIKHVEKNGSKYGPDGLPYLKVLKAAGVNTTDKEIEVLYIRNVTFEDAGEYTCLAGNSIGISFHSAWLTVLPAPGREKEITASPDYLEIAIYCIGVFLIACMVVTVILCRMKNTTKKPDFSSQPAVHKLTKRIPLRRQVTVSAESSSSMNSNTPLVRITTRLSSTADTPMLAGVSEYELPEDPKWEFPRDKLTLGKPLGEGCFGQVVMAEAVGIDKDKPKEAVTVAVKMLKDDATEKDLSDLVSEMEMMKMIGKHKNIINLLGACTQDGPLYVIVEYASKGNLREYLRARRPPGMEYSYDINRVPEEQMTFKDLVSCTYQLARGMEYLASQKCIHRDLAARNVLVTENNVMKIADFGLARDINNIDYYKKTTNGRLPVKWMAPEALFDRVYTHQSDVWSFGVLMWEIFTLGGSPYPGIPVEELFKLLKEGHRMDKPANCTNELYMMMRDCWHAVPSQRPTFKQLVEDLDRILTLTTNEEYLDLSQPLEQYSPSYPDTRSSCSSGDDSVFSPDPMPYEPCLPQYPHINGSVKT

[7] = molecular target: Fibroblast growth factor receptor 2 (Homo sapiens) (UniProt P21802); conditions: at 1 µM
[8] = molecular target: Fibroblast growth factor receptor 3 (Homo sapiens) (UniProt P22607); conditions: at 0.1 µM
Chain of Fibroblast growth factor receptor 3 (Homo sapiens) (P22607 23-806 limits assumed): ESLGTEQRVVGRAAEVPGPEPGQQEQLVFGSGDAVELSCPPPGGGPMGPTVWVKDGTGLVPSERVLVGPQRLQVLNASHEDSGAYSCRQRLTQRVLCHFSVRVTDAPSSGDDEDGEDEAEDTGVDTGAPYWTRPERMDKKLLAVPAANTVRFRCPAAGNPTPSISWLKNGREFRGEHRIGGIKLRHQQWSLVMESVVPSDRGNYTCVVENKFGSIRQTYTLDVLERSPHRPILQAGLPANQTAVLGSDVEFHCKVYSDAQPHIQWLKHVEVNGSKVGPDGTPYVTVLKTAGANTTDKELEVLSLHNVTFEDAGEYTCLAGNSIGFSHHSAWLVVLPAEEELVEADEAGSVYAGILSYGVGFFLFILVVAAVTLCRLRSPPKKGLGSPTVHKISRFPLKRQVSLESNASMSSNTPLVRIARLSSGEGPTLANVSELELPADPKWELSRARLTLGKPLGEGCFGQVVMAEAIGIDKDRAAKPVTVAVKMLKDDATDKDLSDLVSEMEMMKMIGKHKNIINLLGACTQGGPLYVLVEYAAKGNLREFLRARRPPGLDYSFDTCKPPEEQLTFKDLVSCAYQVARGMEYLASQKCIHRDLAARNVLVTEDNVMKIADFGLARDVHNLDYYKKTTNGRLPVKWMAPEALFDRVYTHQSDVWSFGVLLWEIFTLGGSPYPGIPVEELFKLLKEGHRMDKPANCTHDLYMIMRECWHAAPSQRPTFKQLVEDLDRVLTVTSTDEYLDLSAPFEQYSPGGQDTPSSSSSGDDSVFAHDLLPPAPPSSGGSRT

[9] = molecular target: Fibroblast growth factor receptor 3 (Homo sapiens) (UniProt P22607); conditions: at 1 µM
[10] = molecular target: Fibroblast growth factor receptor 4 (Homo sapiens) (UniProt P22455); conditions: at 0.1 µM;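 note: values are mean percent inhibition of FGFR4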
Chain of Fibroblast growth factor receptor 4 (Homo sapiens) (P22455 22-802 limits assumed): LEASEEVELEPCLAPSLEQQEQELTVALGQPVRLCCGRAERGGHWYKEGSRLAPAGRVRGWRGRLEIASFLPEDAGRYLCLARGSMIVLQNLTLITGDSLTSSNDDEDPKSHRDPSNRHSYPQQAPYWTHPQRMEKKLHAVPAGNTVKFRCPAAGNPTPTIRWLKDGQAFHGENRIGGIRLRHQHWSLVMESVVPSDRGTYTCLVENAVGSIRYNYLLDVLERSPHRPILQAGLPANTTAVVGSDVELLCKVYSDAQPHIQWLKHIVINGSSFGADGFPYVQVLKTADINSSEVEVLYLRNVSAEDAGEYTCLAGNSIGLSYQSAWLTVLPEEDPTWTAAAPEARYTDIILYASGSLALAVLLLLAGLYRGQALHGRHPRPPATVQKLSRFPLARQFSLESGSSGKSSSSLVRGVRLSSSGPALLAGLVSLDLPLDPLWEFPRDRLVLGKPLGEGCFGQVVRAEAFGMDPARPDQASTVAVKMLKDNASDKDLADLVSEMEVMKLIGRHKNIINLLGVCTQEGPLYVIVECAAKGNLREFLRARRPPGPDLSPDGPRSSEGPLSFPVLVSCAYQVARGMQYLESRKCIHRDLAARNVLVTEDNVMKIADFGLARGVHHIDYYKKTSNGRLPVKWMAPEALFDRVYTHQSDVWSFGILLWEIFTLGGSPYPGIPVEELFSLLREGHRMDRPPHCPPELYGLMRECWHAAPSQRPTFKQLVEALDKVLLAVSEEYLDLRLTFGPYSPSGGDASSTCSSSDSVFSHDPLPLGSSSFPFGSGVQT

Chain of Tyrosine-protein kinase Fes/Fps (Homo sapiens) (P07332 whole entry): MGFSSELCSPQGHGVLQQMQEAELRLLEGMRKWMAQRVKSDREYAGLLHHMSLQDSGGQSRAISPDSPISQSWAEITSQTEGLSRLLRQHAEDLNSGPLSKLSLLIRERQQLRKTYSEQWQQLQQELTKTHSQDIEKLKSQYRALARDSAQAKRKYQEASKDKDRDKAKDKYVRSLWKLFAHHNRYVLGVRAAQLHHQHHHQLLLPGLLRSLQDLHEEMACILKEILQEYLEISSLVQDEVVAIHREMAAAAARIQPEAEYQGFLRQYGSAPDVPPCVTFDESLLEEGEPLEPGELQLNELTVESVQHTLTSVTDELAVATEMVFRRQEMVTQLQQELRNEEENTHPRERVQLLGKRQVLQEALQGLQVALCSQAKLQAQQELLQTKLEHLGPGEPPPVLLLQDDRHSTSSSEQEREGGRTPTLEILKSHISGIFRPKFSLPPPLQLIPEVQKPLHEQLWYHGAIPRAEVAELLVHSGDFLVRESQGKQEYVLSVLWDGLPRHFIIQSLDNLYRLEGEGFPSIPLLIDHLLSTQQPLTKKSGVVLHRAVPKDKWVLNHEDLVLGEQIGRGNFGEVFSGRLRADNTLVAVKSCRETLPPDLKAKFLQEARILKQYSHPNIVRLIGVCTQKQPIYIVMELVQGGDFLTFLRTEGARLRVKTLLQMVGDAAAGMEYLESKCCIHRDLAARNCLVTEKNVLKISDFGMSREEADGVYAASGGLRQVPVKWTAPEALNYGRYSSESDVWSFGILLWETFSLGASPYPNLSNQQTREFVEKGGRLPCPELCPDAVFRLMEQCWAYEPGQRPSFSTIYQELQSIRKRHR
Chain of Tyrosine-protein kinase Fer (Homo sapiens) (P16591 whole entry, looked up): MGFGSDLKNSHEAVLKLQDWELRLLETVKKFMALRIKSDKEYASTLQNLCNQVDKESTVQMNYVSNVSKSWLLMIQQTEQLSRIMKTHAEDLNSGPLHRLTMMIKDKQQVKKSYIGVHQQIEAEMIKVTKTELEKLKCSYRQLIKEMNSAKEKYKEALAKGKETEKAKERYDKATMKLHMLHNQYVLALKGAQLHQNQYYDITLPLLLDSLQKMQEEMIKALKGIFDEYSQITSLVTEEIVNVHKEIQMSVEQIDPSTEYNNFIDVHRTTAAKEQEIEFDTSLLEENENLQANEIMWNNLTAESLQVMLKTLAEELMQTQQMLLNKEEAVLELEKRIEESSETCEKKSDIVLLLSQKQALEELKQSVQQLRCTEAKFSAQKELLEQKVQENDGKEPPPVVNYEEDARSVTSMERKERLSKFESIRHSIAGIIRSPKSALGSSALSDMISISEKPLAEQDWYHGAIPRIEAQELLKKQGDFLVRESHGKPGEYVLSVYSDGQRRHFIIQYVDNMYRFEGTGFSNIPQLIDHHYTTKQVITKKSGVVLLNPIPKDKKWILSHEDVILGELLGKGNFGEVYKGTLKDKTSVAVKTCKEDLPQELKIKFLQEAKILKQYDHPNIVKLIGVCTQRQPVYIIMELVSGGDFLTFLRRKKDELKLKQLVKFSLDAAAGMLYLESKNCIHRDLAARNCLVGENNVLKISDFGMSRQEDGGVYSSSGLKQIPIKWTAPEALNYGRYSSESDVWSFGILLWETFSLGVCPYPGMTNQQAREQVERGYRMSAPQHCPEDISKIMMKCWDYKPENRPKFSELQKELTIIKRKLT

SMILES	inhibition [1] [%]	inhibition [2] [%]	inhibition [3] [%]	inhibition [4] [%]	inhibition [5] [%]	inhibition [6] [%]	inhibition [7] [%]	inhibition [8] [%]	inhibition [9] [%]	inhibition [10] [%]
C[C@@H](Oc1cc(-n2cnc3ccc(OCC4CCN(C)CC4)cc32)sc1C(N)=O)c1ccccc1Cl	7.17	4.96	7.97	5.32	14	9.46	12.5	11.2	8.71	3.93
CS(=O)(=O)CCNCc1ccc(-c2ccc3ncnc(Nc4ccc(OCc5ccccc5)c(Br)c4)c3c2)o1	4.54	2.7	1.88	-3.67	4.36	1.07	4.45	0.3	1.62	-4.71
CN1CCN(CCCNc2nc3ccc(Oc4ccc(NC(=O)Nc5cc(C(F)(F)F)ccc5F)cc4)cc3[nH]2)CC1	3.71	1.57	1.53	-4.14	0.63	-1.49	1.51	-0.95	-0.55	-2.64
CNC(=O)c1cncc(/C=C/c2c(C)cccc2C)c1	3.37	-0.51	-0.68	-3.96	-3.96	-3.46	-2.09	-2.67	-3.86	-4.63
COc1ccc2cc(-c3c(-c4ccncc4)nc(-c4ccc([S+](C)[O-])cc4C)n3C)ccc2c1 (centres undefined)	3.2	-0.52	-1.2	-0.12	2.93	-0.56	2.09	1.3	3.02	2.92
Nc1nccc(-c2c(-c3ccc(F)cc3)ncn2C2CCC(O)CC2)n1 (centres undefined)	19.8	-2.78	-2.56	0.56	11.3	-2.57	1.23	-0.35	1.39	2.77
CCC(=O)Nc1ccc(C)c(-c2ccc(C(=O)NCC3CC3)cc2)c1	1.35	3.63	2.61	2.39	4.4	3.64	5.39	2.42	2.89	2.19
COc1cc(N2CCN(C(C)C)CC2)ccc1Nc1nc(Nc2ccc(F)cc2C(=O)NC[C@@H](O)CO)c2cc[nH]c2n1	60.2	4.45	20.1	-0.71	5.9	1.11	1.86	1.06	3.63	-2.86
CCc1cccc(CC)c1/C=C/c1cncc(C(=O)NC)c1	1.64	2.16	2.33	5.4	11.8	5.9	9.23	6.74	9.45	-1.16
COc1cc(Nc2ncc3c(C)nc(-c4cccc(C(F)(F)F)c4)n3n2)cc(OC)c1OC	16.6	2.74	4.66	0.79	3.96	1.87	10.6	3.25	4.79	0.66
COc1cc(Nc2ncc3c(C)nc(-c4cccc(Oc5ccccc5)c4)n3n2)cc(OC)c1OC	7.1	2.66	3.2	2.41	-0.38	0.66	5.14	3.25	3.03	1.38
COc1ccc2cc(-c3c(-c4ccncc4)nc(-c4ccc(S(C)(=O)=O)cc4C)n3C)ccc2c1	6.59	3.14	3.35	2.35	6.54	3.92	6.16	4.02	6.07	-7.02
COc1cc(Nc2ncc(-c3ccccc3)o2)cc(OC)c1OC	2.66	0.68	-1.45	-3.33	8.79	4.47	27	1.69	16.6	-0.19
NS(=O)(=O)c1ccc(Nc2cc(-c3ccc(O)c(F)c3)n[nH]2)cc1	14.1	-3.61	-0.97	-2.91	8.63	-4.17	9.61	1.11	8.58	1.23
c1ccc(-c2n[nH]cc2-c2ccnc(-c3ccc(OCCN4CCOCC4)cc3)c2)nc1	5.42	0.55	0.54	3.52	5.55	4.12	7.12	3.61	5.31	4.68
COc1cccc(/C=N/Nc2ncnc3c2cnn3-c2cccc(OC)c2)c1	3.78	3.43	3.25	4.2	2.4	5.34	6.12	4.59	5.11	2.44
Cc1ccc(NC(=O)c2ccoc2)cc1-c1ccc(C(=O)NCC2CC2)cc1	-0.39	2.83	1.55	11.2	3.99	0.64	3.44	2.69	5.14	1.47

SMILES	inhibition [1] [%]	inhibition [2] [%]	inhibition [3] [%]	inhibition [4] [%]	inhibition [5] [%]	inhibition [6] [%]	inhibition [7] [%]	inhibition [8] [%]	inhibition [9] [%]	inhibition [10] [%]
O=C(Nc1n[nH]c2nc(-c3ccco3)ccc12)C1CC1	2.89	1.02	1.51	2.13	2.39	-0.33	5.26	1.13	3.83	2.11
Fc1ccc(-c2c(-c3ccncc3)nc3n2CCS3)cc1	1.89	1.15	0.99	-4.25	0.23	-1.78	0.6	1.37	1.47	-6.43
NS(=O)(=O)c1ccc(N/N=C2\C(=O)Nc3ccc(-c4cnco4)cc32)cc1	0.94	0.3	0.19	-2.98	2.6	-0.2	15.2	-0.63	10.1	-3.55
CCc1ccc(Oc2nccc(-c3c(-c4ccc(F)cc4)ncn3C3CCNCC3)n2)cc1	3.15	3.41	3.8	7.59	4.77	9.05	5.8	7.97	5	7.02
O=C(Nc1n[nH]c2cc(-c3ccccc3)ccc12)C1CC1	5.6	2.97	2.53	8.51	2.95	3.3	7.98	6.47	5.96	-0.91
O=C(NCC1CC1)c1ccc(-c2cccc(C(=O)NC3CC3)c2)cc1	-1.83	1.39	1.59	2.86	8.03	3.33	10.1	4.92	9.43	-0.02
COc1cc(C)c(N(C)C(=O)CN(C)C)cc1Nc1nc(Nc2cccc(F)c2C(N)=O)c2cc[nH]c2n1	23	5.04	10.7	0.07	-3.58	-2.28	-2.01	-0.36	-2.8	-3.66
NC(=O)Cc1ccccc1Oc1nccc(-c2c(-c3ccc(F)cc3)ncn2C2CCNCC2)n1	4.36	1.68	2.12	5.6	3.15	1.69	5.26	3.66	3.8	0.37
NC(=O)c1cc(-c2ccc(F)cc2)cc(-c2ccncc2)c1N	1.93	3.18	3.59	5.1	3.07	1.81	4.41	4.84	2.54	-4.89
CS(=O)(=O)CCNCc1cc(-c2cc3c(Nc4ccc(OCc5cccc(F)c5)c(Cl)c4)ncnc3s2)cs1	7.65	4.73	5.27	5.5	3.17	7.79	8.79	6	6.34	5.68
Fc1ccc(-c2nc3n(c2-c2ccncc2)CCS3)cc1	2.81	2.58	2.75	-4.07	1.42	-0.33	1.72	2.38	0.09	-6.29
CN(c1ccc(NC(=O)Nc2c(Cl)cccc2Cl)cc1)c1ccnc(Nc2cccc(CS(C)(=O)=O)c2)n1	77.2	11.1	22.5	6.14	-0.4	3.91	13.4	0.14	5.59	2.62
c1ccc(Oc2ccc(Nc3ncc(-c4ccccc4)o3)cc2)cc1	1.64	0.55	0.4	-1.76	2.11	1.12	3.49	4.41	4.9	2.77
O=C1Nc2ccc(I)cc2C1=Cc1cc(Br)c(O)c(Br)c1	4.37	3.93	4.1	5.92	2.51	8.24	7.14	6.43	5.73	5.1
NS(=O)(=O)c1ccc(N/N=C2\C(=O)Nc3ccc(C(=O)NCCCn4ccnc4)cc32)cc1	–	2.9	3.18	1.31	4.32	3.11	8.85	4.75	5.37	-9.93
O=C(Nc1ccc(Oc2ccc3[nH]c(NC(=O)c4ccccc4)nc3c2)cc1)Nc1cc(C(F)(F)F)ccc1F	7.9	2.28	2.49	2.35	6.8	2.19	18.8	7.91	6.31	-0.39
CCc1nccc2c1nc(-c1nonc1N)n2CC	7.31	0.14	1.26	-0.52	-4.23	-1.59	3.19	-0.24	2.1	-1.31
